Shown are actives, neighbours in structure and some others; about 4.1% of the full set was active somewhere.
hgDAF12 agonist: activates the H. glycines DAF-12 receptor ligand-binding domain; activation, % at 6.8 µM; 1.8% of 370,000 active; HEK293 GAL4-hgDAF12 UAS-luciferase reporter, agonist luminescence; normalized to butyrate control;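 active = activation above a cutoff set at the mean of all screened compounds plus 3 SD, cut at about 10% in these data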;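 also: 0% = DMSO wells and 100% = sodium butyrate wells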
DAX1 inh-1: blocks DAX1 repression of SF-1 activated StAR promoter; HEK293T StAR-luciferase reporter, SF-1/DAX-1 repression relief; AID 652010; inhibition, % at 6.8 µM; 1.1% of 370,000 active;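 active = inhibition above the mean over all tested compounds plus 3 SD, cut at about 3.6% in these data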;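 also: 0% = DAX-1 cells with DMSO and 100% = cells lacking DAX-1 with DMSO; higher inhibition means more luminescence from relief of DAX-1 repression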
DAX1 inh-2: inhibits human nuclear receptor DAX1; P51843; HEK293 Gal4-DAX1 luciferase reporter, luminescence; inhibition, % at 6.75 µM; 0.99% of 340,000 active; AID 504766;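 active = inhibition above the mean over all tested compounds plus 3 SD, cut at about 4.2% in these data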;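 also: 0% = DAX1-transfected cells with DMSO and 100% = empty-vector control cells with DMSO; inhibition shows as a rise in luminescence from relieved DAX1 repression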
hcDAF-12 act: activators of H. contortus DAF-12 nuclear receptor; HEK293 hcDAF-12 lit1-tk-luc reporter, luminescence; 0% DMSO, 100% Δ7-dafachronic acid; activation, % at 6.8 µM; 1.4% of 370,000 active; AID 652067;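 active = activation above the mean of all tested compounds plus 3 SD, cut at about 5.5% in these data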;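 also: 100% = response to 3 µM Δ7-dafachronic acid high control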
ssDAF-12 act: S. stercoralis DAF-12 activation, primary screen | HEK293 ssDAF-12/GRIP1 lit1-tk-luc reporter, luminescence; % of 3 µM dafachronic acid response | activation, % at 6.8 µM | 1% of 370,000 active | AID 652126;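 active = activation above the mean over all tested compounds plus 3 SD, cut at about 0.9% in these data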;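 also: 0% = DMSO-only wells and 100% = 3 µM delta7-dafachronic acid wells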
hgDAF12 conf: confirmation of H. glycines DAF-12 agonists; shares compounds with hgDAF12 agonist; HEK293 GAL4-hgDAF12 luciferase reporter, agonist mode; percent of butyrate response; activation, % at 6.8 µM; 80% of 3,300 active; AID 743050;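 active = mean activation over triplicate wells above the hit cutoff derived from the earlier primary screen, cut at about 11% in these data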;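 also: 0% = DMSO low control and 100% = 2 mM sodium butyrate high control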
LXRb DAF12 ctr: counter-screen for DAF-12 agonists: agonists of human LXR-beta; 3,300 tested, under 10 active; activation, % at 6.8 µM; shares compounds with hgDAF12 agonist; AID 743051; HEK293 Gal4-LXR luciferase reporter, 24 h;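 active = mean activation of the triplicate above a set limit carried over from the primary screen, none filed active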
Target sequence (P55055 whole entry, looked up, the tested form may be a part): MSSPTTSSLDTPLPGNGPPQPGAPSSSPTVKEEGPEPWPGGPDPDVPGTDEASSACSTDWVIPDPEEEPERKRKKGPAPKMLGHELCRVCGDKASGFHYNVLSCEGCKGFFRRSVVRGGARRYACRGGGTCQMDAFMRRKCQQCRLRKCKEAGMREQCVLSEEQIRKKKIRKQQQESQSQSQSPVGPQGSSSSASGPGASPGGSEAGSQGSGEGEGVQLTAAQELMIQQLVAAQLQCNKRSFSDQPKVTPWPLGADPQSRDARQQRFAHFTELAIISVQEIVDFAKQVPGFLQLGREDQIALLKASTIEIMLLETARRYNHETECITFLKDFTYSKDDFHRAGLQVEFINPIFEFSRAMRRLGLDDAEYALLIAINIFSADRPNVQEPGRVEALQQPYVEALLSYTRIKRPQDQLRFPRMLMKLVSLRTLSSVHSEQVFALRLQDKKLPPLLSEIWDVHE
* = called active by the depositor; x = no result shown.

SMILES | hgDAF12 agonist | DAX1 inh-1 | DAX1 inh-2 | hcDAF-12 act | ssDAF-12 act | hgDAF12 conf | LXRb DAF12 ctr
COc1ccc(/C(C)=N\NC(=O)c2ccco2)cc1 | 24* | 4 | x | 3 | -1 | 10 | 0
O=C(Nc1ccc2nc(-c3ccccn3)c(-c3ccccn3)nc2c1)N1CCOCC1 | 15* | 0 | 0 | -1 | -1 | 0 | 0
COc1ccc(/C=C/C(=O)NC(=S)NNC(=O)c2cccs2)cc1 | 13* | 1 | 3 | 2 | -1 | 8 | 0
COc1ccc2[nH]c3c(c2c1)CCN[C@]31C(=O)N(C)c2ccccc21 | 0 | 0 | x | 5 | -1 | x | x
CCCCOc1ccc(C(=O)Nc2ccc(SC(F)F)cc2)cc1OC | -1 | 0 | 0 | -1 | -2 | x | x
NC(=O)c1ncn([C@@H]2O[C@H](C(=O)N[C@H](Cc3c[nH]c4ccccc34)C(=O)N3CCN(C(=O)N4CCCCC4)CC3)[C@@H](O)[C@H]2O)n1 | 0 | 2 | x | -1 | -1 | x | x
Cc1cccc(NC(=O)c2cccnc2)c1C | 0 | 0 | -1 | 0 | -1 | x | x
O=C(NCC1CC1)c1ccc2c3n(nc2c1)-c1ccccc1CO3 | 14* | 3 | -1 | 4 | 1 | 17* | 1
OC(CCN1CCCCC1)(c1ccccc1)c1ccccc1 | 7 | 1 | -1 | -1 | -1 | x | x
CN(C)S(=O)(=O)c1cccc(C(=O)N=C2N=C3C=CC(Cl)=CN3Cc3ccccc32)c1 | 16* | 1 | 3 | 5 | 0 | 7 | 0
Nc1[nH]nc2nc3ccccc3cc12 | 3 | 1 | 1 | 3 | -1 | x | x
Cc1cc(OCC(=O)N(C)C2CCCCC2)ccc1Cl | 17* | 3.6* | 0 | 4 | 1 | 10 | 1
COCc1cc(N2CCNC[C@@H]2C)ccc1N1CCN(Cc2ccccc2)[C@@H](C)C1 | 2 | 1 | x | -1 | -1 | x | x
CCN(CC)c1ccc(/C=N/NC(=O)c2ccc(Br)o2)cc1 | 17* | 2 | 2 | 2 | 0 | 19* | 1
Nc1cc(Cl)nc(N/N=C/c2c(O)ccc3ccccc23)n1 | 15* | 2 | 3 | 4 | 0 | 10 | 1
C[C@@H]1ON(C)[C@H]2C[C@H]3c4cc(-c5cc6ccccc6o5)ccc4CCN3C[C@@H]12 | 13* | 3.7* | x | 2 | 0 | 8 | 0
Cc1ccc(C(=O)/C=C/c2ccc3c(c2)OCCO3)c(O)c1 | 14* | 1 | 1 | 1 | -1 | 8 | 1
O=c1c(-c2ccc(O)cc2)coc2cc(O)cc(O)c12 | 17* | 3 | 4.2* | 3 | 0 | 10 | 0
COc1ncccc1-c1cc2nc(NCCNC(C)=O)n(C)c(=O)c2s1 | -1 | 0 | x | -2 | -1 | x | x
Nc1nc2c(ncn2[C@@H]2O[C@H](C(=O)N[C@H](Cc3ccccc3)C(=O)NC3CCCCC3)[C@@H](O)[C@H]2O)c(=O)[nH]1 | 0 | 0 | x | -1 | -1 | x | x
COc1ccc(NC(=O)N(C)[C@H]2C[C@H]3c4[nH]c5c(-c6cccc(C)c6)cccc5c4CCN3C(=O)[C@H]2[C@H](C)O)cc1 | -2 | -1 | x | -4 | -1 | x | x
O=C(/C=C/c1cccc(Br)c1)N1CCN(c2cccc(C(F)(F)F)c2)CC1 | -4 | 0 | 0 | 2 | -1 | x | x
O=[N+]([O-])c1ccc2nc(-c3ccccc3)[nH]c2c1 | 20* | 4.0* | 2 | 5 | 0 | 18* | 1
CN(C)c1cccc(C(=O)Nc2nc3ccccc3[nH]2)c1 | 15* | 2 | -3 | 5 | 0 | 9 | 1
COc1cc(/C=N/NS(=O)(=O)c2ccc3ccccc3c2)ccc1OCc1ccc(C(=O)O)cc1 | 15* | 3 | -7 | 3 | 0 | 13* | 1
SMILES | hgDAF12 agonist | DAX1 inh-1 | DAX1 inh-2 | hcDAF-12 act | ssDAF-12 act | hgDAF12 conf | LXRb DAF12 ctr
COc1ccc(NC(=O)c2cn(-c3ccccc3)nc2-c2cc3ccccc3o2)cc1 | 0 | -1 | -1 | 0 | -2 | x | x
O=[N+]([O-])c1ccc(O)c(/C=N/Nc2ccccc2Cl)c1 | 16* | 2 | 0 | 2 | 0 | 10 | 1
CCOc1ccc(N2C(=O)CC(n3ccc(C)n3)C2=O)cc1 (configuration not stated) | 0 | 0 | 3 | 0 | -1 | x | x
CCN=C1NC(c2ccccc2C(F)(F)F)C(C(=O)OC)=C(C)N1Cc1ccc(C(F)(F)F)cc1 (configuration not stated) | 2 | 1 | x | 0 | -2 | x | x
Cc1cc2c(C)ccc(C)c2nc1SCC(=O)c1cccs1 | -2 | 0 | 0 | 1 | -2 | x | x
COCCn1c(SCC(=O)Nc2cc(C)on2)nc2c([nH]c3ccccc32)c1=O | 1 | 0 | 0 | 2 | -1 | x | x
Cc1nn(-c2ccccc2)c(C)c1NC(=O)COC(=O)CC(C)c1ccccc1 (configuration not stated) | 0 | 1 | 0 | -2 | -1 | x | x
C/C(CC(=O)Nc1ccc(C)c(Cl)c1)=N\NC(=O)c1ccccn1 | 14* | 3 | -1 | 5 | 0 | 7 | 0
Cc1cc(C(=O)Nc2ccc(C)c(S(=O)(=O)N3CCOCC3)c2)c(C)o1 | 0 | -1 | -1 | -1 | -2 | x | x
Cc1nn2c(N)c(-c3ccccc3)cnc2c1-c1ccc(Cl)cc1 | 14* | 1 | 1 | 3 | 1 | 17* | 0
O=C(COc1ccc(F)c(Cl)c1)N1CCCCCCC1 | -1 | 0 | 1 | -1 | 0 | x | x
Cc1ccc(N=c2oc3cc(O)ccc3cc2C(N)=O)cc1 | 18* | 2 | 0 | 5 | -1 | 5 | 0
O=C(Nc1ccccn1)C12CC3CC(CC(C3)C1)C2 | -1 | 0 | 0 | -1 | -1 | x | x
Cc1ccccc1C(=O)N[C@@H](Cc1cccnc1)C(=O)N1CCC[C@H]1C(=O)NC1CCCC1 | -5 | 0 | x | 0 | 0 | x | x
Cc1ccc(-n2ncc3ccccc3c2=O)cc1Cl | 19* | 2 | 4.7* | 5 | 1 | 15* | 1
COc1cc(CNc2ncnc3c2ncn3[C@H]2CN(Cc3ccc4c(c3)OCO4)C[C@@H](CO)O2)cc(OC)c1OC | -5 | -1 | x | -1 | -1 | x | x
C[C@H](O)[C@@H]1CN2CCc3c([nH]c4c(-c5ccccc5)cccc34)[C@@H]2C[C@@H]1N(C)CC1CCCCC1 | 3 | 0 | x | 1 | 0 | x | x
COCCC1CCCCN1C(=O)c1ccc2nc(Cc3ccccc3F)oc2c1 (configuration not stated) | 14* | 3.9* | 1 | 5.6* | 0 | 12* | 1
COc1ccc(NC(=O)c2cccc(OS(=O)(=O)N(C)C)c2)cc1 | 17* | 2 | 0 | 2 | -1 | 12* | 1
O=C(C1CCCCC1)N1C[C@@H](O)[C@H](n2cc(C3CC3)nn2)C[C@@H]1c1ccccc1 | -2 | 0 | 1 | -1 | -1 | x | x
CC(=O)c1ccc(NC(=O)c2noc3c2CCC3)cc1 | 6 | 2 | -5 | 3 | -1 | x | x
Cc1ccc2nc(NC(=O)CCn3cccc3)sc2c1 | 15* | 3 | 2 | 2 | -2 | 9 | 0
COc1ccc(OCc2cccc(C(=O)NN)c2)cc1 | 18* | 3.9* | -5 | 2 | -1 | 21* | 1
Brc1ccccc1C1CC(c2ccccc2)=Nc2ccccc2N1 (configuration not stated) | 14* | 1 | 2 | 4 | 0 | 9 | 0
Cn1c(SCc2ccccc2)nc2c1c(=O)[nH]c(=O)n2C | -1 | 0 | -1 | -2 | -1 | x | x

Screens (PubChem BioAssay)
